Results published in PubChem BioAssay AID651692 (Broad Institute, 2012).
Results with a measured potency or affinity are listed apart. Activity calls are given as the source filed them.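 How the source made its calls: active means fitted half-maximal concentration for loss of cell signal no higher than twice the top valid tested concentration; inconclusive means flat curve at 30 to 70% inhibition, or poor fit; inactive means flat within 30%, signal rise, or potency above limit.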

test: MDA-MB-231 cell growth inhibition, dose response, cytotoxicity control for RAD54 inhibitor project, CellTiter-Glo luminescence, cherry-pick (AID 651692); details: MDA-MB-231 viability, 24 h; series mostly up to 26 µM;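 further: more negative values mean stronger loss of viable cell signal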

| SMILES | outcome |
| --- | --- |
| Cc1ccc(-c2nc(NCCCN(C)C)c3ccccc3n2)cc1 | inactive |
| CCOC(=O)C1C(=O)NC(N2CCN(c3ccccc3)CC2)=NC1c1ccco1 (stereo not given) | inactive |
| Cc1ccc2nc3c(c(N)c2c1)CCN3C | inactive |
| CN1CCN(CCCNC(=O)c2cc3c(-c4ccc(Cl)cc4)nn(C)c3s2)CC1 | inactive |
| CN1CCN(CCNC(=O)c2cc3c(=O)n(C)c4ccccc4c3n2C)CC1 | inactive |
| Cc1cc(C)c2c(N)c3ccccc3nc2n1 | inactive |
| CCCCN(CC)CCCNC(=S)Nc1ccc2nc(N3CCN(CC)CC3)cc(C)c2c1 | inactive |
| COc1cc2nc(N3CCNCC3)nc(N)c2cc1OC | inactive |
| COc1ccc2oc3cc(NCCN(C)C)ccc3c(=O)c2c1 | inactive |
| COc1ccccc1NC(=O)Cn1nnc2sc3c(c2c1=O)CC(C)(C)OC3 | inactive |
| Cn1c2ccc(F)cc2c2ncn(CCCN(CCO)CCO)c(=O)c21 | inactive |
| O=C(Nc1cccc(Br)c1)c1cc(S(=O)(=O)N2CCOCC2)cs1 | inactive |
| O=C(CN1CCCCC1)n1c2ccccc2c2ccccc21 | inactive |
| N=c1c(C(=O)NCCN2CCOCC2)cc2c(=O)n3ccccc3nc2n1CCCN1CCOCC1 | inactive |
| CCN(CC)CCOc1c(Br)ccc2c1sc1nc3n(c(=O)c12)CCC3 | inactive |
| CCCN1CCN(C(=S)Nc2ccc3nc(N4CCN(CC)CC4)cc(C)c3c2)CC1 | inactive |
| CN(C)C(CNC(=O)CCCN1C(=O)c2cccc3cccc(c23)C1=O)c1ccccc1 (stereo not given) | inactive |
| CN(C)CCCNc1nc2cc(-c3ccc(C(=O)N4CCN(C)CC4)cc3)sc2c(=O)n1C | inactive |
| COc1ccc2c(c1)c1ncn(CCN3CCCCC3)c(=O)c1n2C | inactive |
| O=S(=O)(c1ccc(-c2nnc(SCc3ccccc3)o2)cc1)N1CCCC1 | inactive |

| SMILES | outcome |
| --- | --- |
| NC1CCN(c2c(F)cc3c(=O)c(C(=O)O)cn(C4CC4)c3c2Cl)C1 (stereo not given) | inactive |
| Cc1nc2oc3c(=O)[nH]cnc3c2c2c1COC(C)(C)C2 | inactive |
| CCNC1CCC(Nc2ccnc3cc(Cl)ccc23)CC1 (stereo not given) | inactive |
| Cc1c(OCC(=O)NC2CC(C)(C)NC(C)(C)C2)ccc2c1oc(=O)c1ccccc12 | inactive |
| COc1ccc(Nc2c3c(nc4ccc(C)cc24)CCC3)cc1 | inactive |
| Cc1ccc(S(=O)(=O)NCCCNS(=O)(=O)c2ccccc2[N+](=O)[O-])cc1 | inactive |
| COc1ccc(Nc2c3ccccc3nc3ccccc23)cc1 | inactive |
| COc1ccc(Nc2nc(NCC3CCCO3)c3ccccc3n2)c(OC)c1 (stereo not given) | inactive |
| CN1CCN(CCCNC(=O)c2cc3c(=O)oc4ccccc4c3s2)CC1 | inactive |
| CN1CCN(c2ccc(Nc3ccnc4cc(Cl)ccc34)cc2)CC1 | inactive |
| COc1ccc2nc(-c3ccc(N)cc3)[nH]c2c1 | inactive |
| NC(=O)C1CCN(c2nc(-c3cccnc3)cs2)CC1 | inactive |
| Cc1ccc(-c2nc(C(=O)NCCCN(C)C)cc3c2[nH]c2ccccc23)cc1 | inactive |
| CCOC(=O)c1cnc2ccc(OCC)cc2c1NCCCN1CCOCC1 | inactive |
| CN1CCN(c2ccc(CNC(=O)C3Cc4c(-c5ccc(Cl)cc5)ccnc4O3)cc2)CC1 (stereo not given) | inactive |
| CCN1CCN(CCCNC(=O)c2cc3c(=O)oc4ccc(C)cc4c3s2)CC1 | inactive |
| OCCN1CCN(c2nc(-c3ccccc3O)nc3ccccc23)CC1 | inactive |
| CCOc1ccc2[nH]c3c(NCCN(C)C)ncnc3c2c1 | inactive |
| CCN(CC)CCCNC(=O)c1cc2c(-c3cccc(OC)c3)nn(C)c2s1 | inactive |
| Cc1cc(-c2cc(NC=O)c3ncc(-c4cccc(C(=O)NCCN(C)C)c4)n3c2)cc(C)c1O | inactive |
